This passage reports outcome and AC50 results from PubChem BioAssay (EPA / NIEHS).

The structures appear in SMILES notation. Inconclusive results are not listed. The source made the active and inactive calls. How the source made its calls: active means hit-call score of the fitted dose curve at least 0.9, where 1 is the maximum; inconclusive means response in the unintended direction; inactive means score below 0.9.

Sequence of human RAR-related Orphan Receptor gamma (RORg), RORC (gene 6097) (P51449 whole entry, looked up, the tested form may be a part): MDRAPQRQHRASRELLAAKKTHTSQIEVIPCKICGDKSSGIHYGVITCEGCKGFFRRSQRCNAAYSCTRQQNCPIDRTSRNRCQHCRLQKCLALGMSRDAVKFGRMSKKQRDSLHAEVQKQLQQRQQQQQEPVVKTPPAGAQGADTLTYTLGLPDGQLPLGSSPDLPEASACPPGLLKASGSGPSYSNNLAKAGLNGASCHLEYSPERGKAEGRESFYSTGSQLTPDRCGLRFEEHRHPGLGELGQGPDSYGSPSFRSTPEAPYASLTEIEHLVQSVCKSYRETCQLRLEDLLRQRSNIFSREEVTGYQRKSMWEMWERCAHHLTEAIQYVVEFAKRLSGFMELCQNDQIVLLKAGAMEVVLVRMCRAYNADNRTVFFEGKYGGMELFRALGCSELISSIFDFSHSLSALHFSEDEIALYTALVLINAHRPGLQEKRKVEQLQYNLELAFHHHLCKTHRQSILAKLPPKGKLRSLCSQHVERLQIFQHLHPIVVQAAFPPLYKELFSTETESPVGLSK

This assay concerns the target human RAR-related Orphan Receptor gamma (RORg), RORC (gene 6097) (UniProt P51449). Nature of the assay: ATG_RORg_TRANS: Attagene TRANS-FACTORIAL HepG2 Assay for human RAR-related Orphan Receptor gamma (RORg) (AID 2283011).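 On AC50: potency for induction of reporter transcripts above DMSO so activators.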 In short, it runs like this:
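Activity is scored as increase in GAL4-UAS reporter mRNA over DMSO, detected by fluorescent RT-PCR and capillary electrophoresis in HepG2 cells transiently expressing a RORg-Gal4 chimera, 24 h after dosing.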
`CC(O)C(C)O` (stereo unspecified): the call was inactive.
Turning to `CC(C)(C)C(=O)c1ccccc1`, the molecule was classed as inactive.
The same measure, in the same setting: the entry for `OCCOc1cccc(OCCO)c1` is “inactive”; for `CC1=CC(=O)NS(=O)(=O)O1` it is “inactive”.
Turning to `Cc1ccc(C(=O)O)o1`, the call was inactive.
On the same count and under the same terms, the entry for `Cc1c(N(C)C)c(=O)n(-c2ccccc2)n1C` is “inactive”; for `COCCOCCOCCOCCOCCO` it is “inactive”.
For `O=C1NC(=O)c2ccccc21`, the result was inactive.
Consider `O=c1oc(=O)c2cc3c(=O)oc(=O)c3cc12`, for which the outcome was inactive.
Same read-out and setting: under `Nc1cc(N)cc(C(=O)O)c1` stands “inactive”; under `C=CC(=O)OCCOCCOCC`, “inactive”; under `CCCC(=O)OCCC(C)CCC=C(C)C` (stereo unspecified), “inactive”.
On to `Cc1ccc(C(C)C)cc1O`, for which the molecule was called inactive.
Consider `N#Cc1nc(Cl)c(Cl)c(Cl)c1Cl`, for which the AC50 is 2.56 µM (active).
Turning to `NC(=O)c1ccccc1Cl`, the molecule was called inactive.
`C=CC(=O)OCC(O)COc1ccccc1` (stereo unspecified): the molecule was called inactive.

The AC50 is the midpoint of the concentration-response curve, whichever way the signal moves.
